The nature of assay [1]: AP1 Signaling Pathway (AID 357). Further: on the % scale 0 is the no-effect control and ±100 the full control effect. Particulars: ME-180 AP-1-bla reporter, EGF-induced, beta-lactamase ratio, 5 h; at 17.2 µM (top of the series) unless noted. The gist of the method: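 Cells are seeded overnight, exposed to compound titrations and an EC50 level of EGF for 5 hours at 37 °C, then loaded with CCF4 dye for 2.5 hours. Beta-lactamase activity under the AP-1 element is read as a blue/green ratio.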

The target of assay [2] is Cytochrome P450 1A2 (Homo sapiens) (UniProt P05177). The experiment in a line: p450-cyp1a2 (AID 410; calls by dose curve;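 further: -100% = full effect of reference inhibitor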). The gist of the method:
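O-Demethylation of luciferin 6' methyl ether by human CYP1A2 is monitored as luciferase luminescence. Substrate sits at Km (100uM); enzyme is 20nM. Values are scaled to 57 uM furafylline as maximal inhibition.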

Assay [3] in a line: Stat Signaling Pathway (AID 446).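 Further: ME-180 cervical cancer cells given 40 pM IL-6 alongside compound; SIE-controlled beta-lactamase reporter measured as 460/530 nm FRET emission ratio; on the % scale 0 is the no-effect control and ±100 the full control effect.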 Particulars: ME-180 (cervical carcinoma) SIE beta-lactamase reporter, IL-6 stimulated, 5 h; at 17.2 µM (top of the series) unless noted. The gist of the method: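 Normalization used AC90 stimulation (300 pM IL-6) and AC90 inhibition (125 nM pan-JAK inhibitor at 40 pM IL-6). The underlying signal is SIE-driven beta-lactamase in ME-180 cells after 5 h IL-6 exposure with compound.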

Assay [4] addresses Glucocorticoid receptor (Homo sapiens) (UniProt P04150). The experiment in a line: GR-GFP Redistribution (AID 450;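 active means compounds whose dose series gives a full or clear partial fitted curve of increased nuclear translocation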; further: potency means the concentration at half of the fitted maximal effect).
For assay [5], the target named is Mitogen-activated protein kinase 10 (Mus musculus) (UniProt Q61831). The experiment in a line: JNK3 AlphaScreen Assay (AID 530).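 Further: kinase came from lysate of stimulated human HepG2 cells; signal reports phosphorylation of biotinylated GST-cJun 1-79 at Ser73 with 10 µM ATP; on the % scale 0 is the no-effect control and ±100 the full control effect.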 The gist of the method: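 Activity was read by AlphaScreen after JNK3-containing HepG2 lysate (cytokine pre-activated) phosphorylated biotinylated GST-cJun with 10 uM ATP at room temperature. Phospho-Ser73 cJun antibody with Protein-A acceptor beads provided detection.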
For orientation: Alpha assays give light when donor and acceptor beads are brought close together.

The target of assay [6] is 3',5'-cyclic-AMP phosphodiesterase 4B (Homo sapiens) (UniProt Q07343). The experiment in a line: qHTS Assay for Inhibitors of PDE-IV (AID 607; active means well fitted activation curve with a large enough effect in the main read-out, with a control signal flat, not every such curve was filed as active; further: % of control where 0% means no effect). The gist of the method:
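HEK293 ACTOne cells with CNG channel (1000/well), endogenous PDE4; membrane potential dye, compounds up to 22.9 uM final. Fluorescence Ex 535/Em 590; RO 20-1724 (100 uM final) as reference.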
A general note: In qHTS, concentration-response curves come from the screen itself.

For assay [7], the target named is Guanine nucleotide-binding protein G(i) subunit alpha-1 (Homo sapiens) (UniProt P63096). The experiment in a line: qHTS Assay for Inhibitors of RGS12 GoLoco Motif Activity (Green Fluorophore) (AID 879; active means well fitted curve in the direction sought with a large enough effect; an effect the other way counts as inactive or inconclusive;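 further: 0% = labeled peptide with Gαi1 and full inhibition = labeled peptide alone without protein; negative values mean loss of peptide binding seen as reduced polarization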). The gist of the method:
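A drop in FITC polarization marked displacement of the FITC-tagged RGS12 GoLoco peptide (10 nM) from Gαi1 (50 nM). Compounds were incubated 10 min at room temperature in Tris pH 7.5 buffer containing 150 mM NaCl, 0.1 mM GDP and 0.05% NP40; unlabeled peptide titration served as control.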

Assay [8] is described as follows: qHTS Assay for Identification of Small Molecule Antagonists for NFkB Signaling Pathway (AID 895; active means well fitted inhibition curve with a large enough effect in the signal ratio, with a control signal flat, not every such curve was filed as active; the % refers to the signal ratio; further: potency means the concentration at half of the fitted maximal effect). The gist of the method:
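ME-180 NFkB-bla cells (beta-lactamase under NFkB response element), plated overnight, treated with compound then 10 pM TNF alpha (about EC50) for 5 hrs at 37 C. LiveBLAzer FRET read at 460/530 nm emission, 405 nm excitation.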

The nature of assay [9]: qHTS Assay for Identification of Small Molecule Agonists for Thrombopoietin (TPO) Signaling Pathway (AID 917; active means well fitted curve in the direction sought with a large enough effect; an effect the other way counts as inactive or inconclusive; further: on the % scale 0 is the no-effect control and ±100 the full control effect). The gist of the method:
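Stimulation at the TPO EC50 (26 pM final) was used to detect activators. Ba/F3 mouse cells bearing human TPO receptor and a luciferase reporter under the Glycoprotein IIb promoter were exposed to compounds for 24 hrs at 37 C.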

Assay [10] has as its target Muscarinic acetylcholine receptor M1 (Rattus norvegicus) (UniProt P08482). Briefly: qHTS Assay for Antagonists of Acetylcholine Muscarinic M1 Receptor: Measurement of IP-One Response (AID 944; active means well fitted curve in the direction sought with a large enough effect; an effect the other way counts as inactive or inconclusive; further: nearly all actives have a fitted effect of over 75% in size). The gist of the method:
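Antagonist mode with rat M1 receptor transfected into CHO cells. Compound is added first for 10 min, carbachol at its EC80 follows for 30 min, and lysis reagents then allow TR-FRET detection of accumulated IP1.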

Assay [11] addresses Pyruvate kinase (Leishmania mexicana) (UniProt Q27686). Briefly: qHTS Validation Assay for Inhibitors of Leishmania Mexicana Pyruvate Kinase (AID 945; active means well fitted curve in the direction sought with a large enough effect; an effect the other way counts as inactive or inconclusive;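 further: 0% = DMSO only neutral control wells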). The gist of the method:
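LmPYK E451W 0.2 nM; 0.5 mM PEP, 0.1 mM ADP, 7 mM MgCl2, 50 mM KCl, imidazole pH 7.2, 0.01% Tween 20, 0.05% BSA; 1 h RT; PKLight luminescence; DMSO-normalized.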

Assay [12] addresses Pyruvate kinase PKM (Homo sapiens) (UniProt P14618). The experiment in a line: qHTS Assay for Activators of Human Muscle Pyruvate Kinase (AID 954; active means well fitted curve in the direction sought with a large enough effect, not every such curve was filed as active;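 further: 0% = uninhibited enzyme and -100% = no enzyme or full thiadiazolimine inhibition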). The gist of the method: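 Compound pinned into substrate mix (0.5 mM PEP, 0.1 mM ADP), then 0.1 nM PKM2 added; 1 h, RT. Stop/detection luciferase reagent added, luminescence read. Normalized to no-inhibition and no-enzyme or reference-inhibitor controls.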

In assay [13] the target is Alpha-galactosidase A (Homo sapiens) (UniProt P06280). Briefly: Counterscreen for Glucocerebrosidase Inhibitors: qHTS Assay for Human alpha-Galactosidase at pH 4.5 (AID 992; active means well fitted curve in the direction sought with a large enough effect; an effect the other way counts as inactive or inconclusive; further: 0% is about no effect). The gist of the method: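 Steps: enzyme (2 nM final), then compound across 0.7 nM to 77 uM, then 80 uM fluorogenic galactopyranoside substrate; incubate 20 min at room temperature; quench at pH 10; measure fluorescence at 365/440 nm.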
On the technique in general: A counterscreen serves to expose hits that act by an unwanted route or on another target.

Assay [14] addresses alpha-glucosidase (Oryza sativa, rice) (UniProt Q653V4). Briefly: Counterscreen for Glucocerebrosidase Inhibitors: qHTS Assay for Rice alpha-Glucosidase at pH 5.0 (AID 997; active means well fitted curve in the direction sought with a large enough effect; an effect the other way counts as inactive or inconclusive;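 further: 0% = full activity with enzyme and -100% = basal without enzyme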). The gist of the method:
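Endpoint fluorogenic assay at pH 5.0: compounds (0.7 nM to 77 uM) titrated against 4 nM rice enzyme and 400 uM 4-MU-alpha-glucoside for 20 min at room temperature; NaOH/glycine stop, read ex 365/em 440 nm, Hill-fitted AC50.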

Assay [15] is described as follows: NFAT Signaling Pathway (AID 444). Particulars: Jurkat NFAT-bla M1, carbachol, beta-lactamase ratio, 5 h; at 17.2 µM (top of the series) unless noted. The gist of the method: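 Jurkat cells with NFAT-driven β-lactamase reporter and co-expressed M1 receptor, stimulated with carbachol (final 1 uM, ~EC50), compound titration, 5 h at 37 °C. CCF4 loaded 1 h at RT; 460/530 nm ratio gave %activity and AC50.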

Assay [16] deals with Glucocorticoid receptor (Homo sapiens) (UniProt P04150). Briefly: GR-EFC Redistribution (AID 451; calls by dose curve; further: potency means the concentration at half of the fitted maximal effect). Particulars: CHO-K1 GR-EFC translocation, beta-gal luminescence, 2 h. The gist of the method:
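CHO-K1 cells expressing nuclear EA and GR-ED fragments of b-gal; compounds titrated up to 46 uM final, 2 h at 37 C. GR nuclear translocation read as complemented b-gal luminescence after 1 h RT detection.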

Assay [17] deals with Cytochrome P450 2C19 (Homo sapiens) (UniProt P33261). The experiment in a line: qHTS Assay for Inhibitors and Substrates of Cytochrome P450 2C19 (AID 899; active means well fitted curve in the direction sought with a large enough effect; an effect the other way counts as inactive or inconclusive; further: nearly all actives have a fitted effect of over 60% in size). The gist of the method: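 5 nM human CYP2C19 with 10uM Luciferin-H EGE (at KM) in 50mM KPO4, compound preincubated 10 min at 37C, then NADPH regeneration for 60 min at 37C. Luciferin read by luminescence after detection reagent; normalized to 57uM ketoconazole as full inhibition.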

These results are taken from PubChem BioAssay (NCATS).

Values without a mark were called inactive. Records with an inconclusive call do not appear. Active and inactive are the calls of the source. Unless noted, the call rests on the fitted dose curve; in most records, active means well fitted curve in either direction with a large enough effect (not every such curve was filed as active); inconclusive means small, poorly fitted or top-dose-only effect, or another doubt; inactive means flat fitted curve, though single readings scatter. Where only a bound is given, the exact number is not on record here.

Sequence of Cytochrome P450 1A2 (Homo sapiens) (P05177 whole entry, looked up): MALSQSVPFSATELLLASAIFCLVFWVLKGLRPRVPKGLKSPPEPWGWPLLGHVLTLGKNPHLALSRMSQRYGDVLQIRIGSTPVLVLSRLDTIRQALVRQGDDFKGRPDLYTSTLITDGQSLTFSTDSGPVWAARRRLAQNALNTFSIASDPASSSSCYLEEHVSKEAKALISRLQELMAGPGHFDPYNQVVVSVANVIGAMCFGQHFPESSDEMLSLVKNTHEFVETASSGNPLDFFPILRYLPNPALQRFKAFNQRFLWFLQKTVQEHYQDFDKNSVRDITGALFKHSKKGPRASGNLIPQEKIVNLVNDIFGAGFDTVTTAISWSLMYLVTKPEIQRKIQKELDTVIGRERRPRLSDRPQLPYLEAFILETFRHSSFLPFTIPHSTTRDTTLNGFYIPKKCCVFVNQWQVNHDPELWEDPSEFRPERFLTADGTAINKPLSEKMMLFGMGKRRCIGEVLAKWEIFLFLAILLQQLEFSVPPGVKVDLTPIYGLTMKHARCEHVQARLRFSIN
Sequence of Alpha-galactosidase A (Homo sapiens) (P06280 whole entry, looked up): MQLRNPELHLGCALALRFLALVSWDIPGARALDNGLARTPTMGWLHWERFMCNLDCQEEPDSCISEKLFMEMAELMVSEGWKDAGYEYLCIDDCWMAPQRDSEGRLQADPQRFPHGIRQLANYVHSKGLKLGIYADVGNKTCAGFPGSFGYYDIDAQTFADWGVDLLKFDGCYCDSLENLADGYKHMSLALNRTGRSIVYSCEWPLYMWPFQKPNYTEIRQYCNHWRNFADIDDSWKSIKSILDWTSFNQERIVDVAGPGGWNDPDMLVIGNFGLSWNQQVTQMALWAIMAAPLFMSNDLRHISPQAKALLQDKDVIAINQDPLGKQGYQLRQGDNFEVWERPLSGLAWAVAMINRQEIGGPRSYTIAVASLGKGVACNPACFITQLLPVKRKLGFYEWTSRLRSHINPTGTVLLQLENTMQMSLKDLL
Sequence of 3',5'-cyclic-AMP phosphodiesterase 4B (Homo sapiens) (Q07343 whole entry, looked up): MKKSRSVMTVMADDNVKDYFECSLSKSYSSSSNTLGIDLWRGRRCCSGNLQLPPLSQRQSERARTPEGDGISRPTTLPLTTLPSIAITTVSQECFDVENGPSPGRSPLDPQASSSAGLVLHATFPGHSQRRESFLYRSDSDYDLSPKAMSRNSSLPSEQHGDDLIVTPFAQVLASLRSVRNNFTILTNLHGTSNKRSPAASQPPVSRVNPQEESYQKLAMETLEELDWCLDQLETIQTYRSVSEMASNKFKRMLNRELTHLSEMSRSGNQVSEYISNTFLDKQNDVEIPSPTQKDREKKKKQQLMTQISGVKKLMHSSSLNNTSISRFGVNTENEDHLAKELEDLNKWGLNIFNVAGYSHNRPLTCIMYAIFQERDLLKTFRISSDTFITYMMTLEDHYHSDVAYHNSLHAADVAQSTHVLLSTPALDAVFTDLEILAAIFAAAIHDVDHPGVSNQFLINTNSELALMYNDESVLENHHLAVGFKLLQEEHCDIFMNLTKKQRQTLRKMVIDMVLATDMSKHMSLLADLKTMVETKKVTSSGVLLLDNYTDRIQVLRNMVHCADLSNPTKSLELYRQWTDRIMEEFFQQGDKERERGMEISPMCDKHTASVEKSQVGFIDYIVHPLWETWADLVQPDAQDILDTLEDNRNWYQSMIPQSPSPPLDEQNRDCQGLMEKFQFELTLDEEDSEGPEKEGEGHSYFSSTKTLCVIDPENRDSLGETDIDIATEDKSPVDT
Sequence of Guanine nucleotide-binding protein G(i) subunit alpha-1 (Homo sapiens) (P63096 whole entry, looked up): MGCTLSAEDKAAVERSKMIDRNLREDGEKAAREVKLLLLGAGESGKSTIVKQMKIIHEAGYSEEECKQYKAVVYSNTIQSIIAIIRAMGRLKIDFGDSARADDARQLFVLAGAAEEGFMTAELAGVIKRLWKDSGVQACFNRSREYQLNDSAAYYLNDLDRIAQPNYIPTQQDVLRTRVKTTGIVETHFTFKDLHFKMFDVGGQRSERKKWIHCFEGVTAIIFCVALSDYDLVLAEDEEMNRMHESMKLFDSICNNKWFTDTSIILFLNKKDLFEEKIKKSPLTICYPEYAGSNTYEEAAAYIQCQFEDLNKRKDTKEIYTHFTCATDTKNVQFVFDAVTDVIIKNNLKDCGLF
Sequence of Pyruvate kinase PKM (Homo sapiens) (P14618 whole entry, looked up): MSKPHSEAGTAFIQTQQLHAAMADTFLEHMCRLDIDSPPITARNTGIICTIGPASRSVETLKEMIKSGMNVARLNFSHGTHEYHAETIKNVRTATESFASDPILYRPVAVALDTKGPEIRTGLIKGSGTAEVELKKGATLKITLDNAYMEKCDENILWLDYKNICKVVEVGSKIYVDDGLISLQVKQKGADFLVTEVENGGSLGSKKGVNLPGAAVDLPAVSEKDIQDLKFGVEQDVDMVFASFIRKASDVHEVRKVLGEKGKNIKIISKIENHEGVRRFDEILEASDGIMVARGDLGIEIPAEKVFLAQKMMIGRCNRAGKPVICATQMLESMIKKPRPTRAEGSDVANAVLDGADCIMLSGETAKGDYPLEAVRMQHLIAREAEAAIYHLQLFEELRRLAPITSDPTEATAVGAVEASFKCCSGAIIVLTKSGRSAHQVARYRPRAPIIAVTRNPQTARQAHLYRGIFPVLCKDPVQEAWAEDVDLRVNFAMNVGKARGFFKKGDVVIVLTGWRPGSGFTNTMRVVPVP
Sequence of Pyruvate kinase (Leishmania mexicana) (Q27686 2-499 E452W): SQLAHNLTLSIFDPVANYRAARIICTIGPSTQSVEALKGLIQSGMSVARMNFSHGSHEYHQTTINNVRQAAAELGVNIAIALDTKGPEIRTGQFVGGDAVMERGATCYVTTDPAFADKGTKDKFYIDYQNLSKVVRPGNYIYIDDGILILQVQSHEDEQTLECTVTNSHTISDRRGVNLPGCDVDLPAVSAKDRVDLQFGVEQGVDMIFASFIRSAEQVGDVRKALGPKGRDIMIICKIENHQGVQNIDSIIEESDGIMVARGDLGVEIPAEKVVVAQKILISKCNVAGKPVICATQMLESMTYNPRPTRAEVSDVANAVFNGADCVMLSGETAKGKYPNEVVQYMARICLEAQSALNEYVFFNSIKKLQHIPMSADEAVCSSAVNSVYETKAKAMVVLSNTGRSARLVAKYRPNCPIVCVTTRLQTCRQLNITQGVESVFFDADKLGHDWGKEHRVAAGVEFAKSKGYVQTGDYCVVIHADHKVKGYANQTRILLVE
Sequence of Glucocorticoid receptor (Homo sapiens) (P04150 whole entry, looked up, the tested form may be a part): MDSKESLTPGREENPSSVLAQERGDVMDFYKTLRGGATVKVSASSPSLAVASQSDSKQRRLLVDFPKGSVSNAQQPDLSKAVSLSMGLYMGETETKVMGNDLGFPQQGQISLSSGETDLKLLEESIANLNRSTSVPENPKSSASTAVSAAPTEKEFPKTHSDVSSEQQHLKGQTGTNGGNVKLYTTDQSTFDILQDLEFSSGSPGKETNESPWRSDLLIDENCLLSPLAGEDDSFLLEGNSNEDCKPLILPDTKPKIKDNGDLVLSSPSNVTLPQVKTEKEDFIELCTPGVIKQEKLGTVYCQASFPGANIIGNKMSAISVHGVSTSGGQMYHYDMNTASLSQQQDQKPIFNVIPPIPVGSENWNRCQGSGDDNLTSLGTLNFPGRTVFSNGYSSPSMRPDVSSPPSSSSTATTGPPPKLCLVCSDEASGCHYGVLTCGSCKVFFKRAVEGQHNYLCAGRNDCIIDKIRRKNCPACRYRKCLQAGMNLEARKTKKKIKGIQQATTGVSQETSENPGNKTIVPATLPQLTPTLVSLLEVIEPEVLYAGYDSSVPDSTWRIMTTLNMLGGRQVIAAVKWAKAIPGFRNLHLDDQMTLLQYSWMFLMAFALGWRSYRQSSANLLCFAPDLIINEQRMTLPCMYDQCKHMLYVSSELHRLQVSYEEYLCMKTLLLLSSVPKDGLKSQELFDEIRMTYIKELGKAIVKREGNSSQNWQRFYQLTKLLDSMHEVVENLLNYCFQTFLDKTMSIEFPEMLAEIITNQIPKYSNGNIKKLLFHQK
Sequence of Muscarinic acetylcholine receptor M1 (Rattus norvegicus) (P08482 whole entry, looked up): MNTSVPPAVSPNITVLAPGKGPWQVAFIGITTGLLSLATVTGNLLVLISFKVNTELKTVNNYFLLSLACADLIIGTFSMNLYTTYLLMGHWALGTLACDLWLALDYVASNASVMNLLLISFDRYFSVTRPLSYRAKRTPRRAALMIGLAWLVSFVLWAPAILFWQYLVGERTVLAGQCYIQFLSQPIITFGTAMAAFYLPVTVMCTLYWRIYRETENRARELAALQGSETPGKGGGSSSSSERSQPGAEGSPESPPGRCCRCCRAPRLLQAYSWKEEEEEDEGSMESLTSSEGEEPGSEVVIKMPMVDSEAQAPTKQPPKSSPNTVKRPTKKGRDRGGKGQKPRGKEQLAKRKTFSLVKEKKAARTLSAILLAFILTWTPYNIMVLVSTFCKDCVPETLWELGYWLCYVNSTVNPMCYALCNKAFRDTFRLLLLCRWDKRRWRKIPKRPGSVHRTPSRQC
Sequence of Cytochrome P450 2C19 (Homo sapiens) (P33261 whole entry, looked up): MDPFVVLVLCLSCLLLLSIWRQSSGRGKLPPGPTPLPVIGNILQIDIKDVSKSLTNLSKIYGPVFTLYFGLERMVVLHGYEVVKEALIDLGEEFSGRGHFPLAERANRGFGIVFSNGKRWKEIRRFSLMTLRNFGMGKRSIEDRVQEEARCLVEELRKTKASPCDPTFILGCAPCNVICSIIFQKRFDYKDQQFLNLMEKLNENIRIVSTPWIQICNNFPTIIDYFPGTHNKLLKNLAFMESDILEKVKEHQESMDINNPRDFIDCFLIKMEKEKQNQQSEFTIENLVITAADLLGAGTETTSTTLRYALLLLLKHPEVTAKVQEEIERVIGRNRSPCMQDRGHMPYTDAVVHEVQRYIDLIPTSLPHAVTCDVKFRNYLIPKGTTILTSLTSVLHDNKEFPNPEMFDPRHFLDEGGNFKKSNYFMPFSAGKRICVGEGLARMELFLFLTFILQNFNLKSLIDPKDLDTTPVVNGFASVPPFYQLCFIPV

On to `C[C@@]12CCC(=O)C=C1CC[C@@H]1[C@@H]2[C@H](O)C[C@]2(C)[C@@H]1CC[C@]2(O)C(=O)COC(=O)CCC(=O)O`, for which the activity change, negative = inhibition in assay [1] is -0.329% [at 38 µM]. In addition, the Potency entry in [2], in assay [5], in assay [6], in [9], in [10] and in assay [11] was “inactive” each time. In [3], the activity, negative = inhibition is -14.6% [at 38 µM]. Further, the Potency in [4] is 0.112 µM (active); in [8], 224 nM (active). Also, the result in assay [7], in assay [12], in assay [13] and in assay [14] was inactive.
As to `Cc1[nH]nc(-c2ccc(O)cc2O)c1Oc1ccccc1`, the activity change, negative = inhibition is -8.71% in assay [1] and -25.7% in assay [15]. Further, in [3], the activity, negative = inhibition is -21.9%. The Potency in assay [4] is more than 20.6 µM.
In the case of `CCCCCCCCCCCCCCCCCCOC[C@@H](COP(=O)([O-])OCC[N+](C)(C)C)OC`, the activity change, negative = inhibition in assay [1] was 29% [at 38 µM]. Moreover, the Potency result in assay [2], in [5], in [6], in assay [9] and in [11] was “inactive” throughout. Further, the activity, negative = inhibition in assay [3] is 4.35% [at 38 µM]. For the same compound, the Potency in assay [4] and in assay [16] was more than 46 µM in each case. For the same compound, the outcome in assay [7], in assay [12], in assay [13] and in assay [14] was inactive.
As for `COc1cc2nc(N3CCN(C(=O)[C@H]4COc5ccccc5O4)CC3)nc(N)c2cc1OC`, the activity change, negative = inhibition in assay [1] was -28.6% [at 38 µM]. Moreover, the Potency result in assay [2], in [5], in assay [6], in assay [9] and in assay [11] was “inactive” throughout. Also, the activity, negative = inhibition in assay [3] is -8.72% [at 38 µM]. Also, the result in [7], in assay [17], in assay [12], in assay [13] and in assay [14] was inactive.
In the case of `CCCn1nc(Oc2nc(SC)nc(N(C)C)n2)ccc1=O`, the results for the activity change, negative = inhibition in [1] and in [15] were 12.8% and -5.95%, respectively. Further, the activity, negative = inhibition in assay [3] is -17.7%. In addition, the Potency in assay [4] is more than 20.6 µM.
`Nc1nonc1OCCc1ccccc1`: the activity change, negative = inhibition is 2.66% in [1] and 3.18% in assay [15]. Further, in assay [3], the activity, negative = inhibition is -6.28%.
As to `CCOC(=O)CC1=C(C(=O)OCC)C(c2ccc(OC)c(OC)c2)C(C#N)=C(N)O1` (stereo unspecified), the activity change, negative = inhibition in assay [1] was 1.15%; in assay [15] it was -21.5%. Besides, the activity, negative = inhibition in assay [3] is 5.77%.
The corresponding values for `COC(=O)c1ccc(-c2sc3nc(N4CCOCC4)c4c(c3c2N)CC(C)(C)OC4)o1` are -12.7%, -1.53% and 5.68%.
